Shown are actives, neighbours in structure and some others; about 3.8% of the full set was active somewhere.
TGFb inhibitor: TGF-b pathway inhibition. HepG2 CAGA-GFP TGF-b/SMAD3 reporter, GFP fluorescence, 18 h; TGF-beta stimulated, 500 pg/mL final. Potency, µM (doses to about 46.1 µM), hits mostly inhibitors. actives 1.2% (n = 410,000); note: nearly all actives have a fitted effect of over 65% in size
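Using HEPG2 CAGA-GFP reporter cells at 1000 cells/well, we pinned test compounds, stimulated with recombinant TGF-beta (500 pg/mL final) and measured total well GFP after 18 h.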
HepG2 tox: kills HepG2 cells in TGF-b inhibitor counter-screen; Potency, µM (series often up to 46.1 µM), most hits filed as cytotoxic; AID 588856; HepG2 CAGA-GFP viability, ATP luminescence, 18 h; actives 0.76% (n = 410,000)
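CellTiter-Glo luminescence gave cytotoxicity after 18 hours at 37 degrees C. The cells were HepG2 CAGA-GFP in 1% FBS DMEM, stimulated with 500 pg/mL TGF-beta after compound addition. %Activity was normalised to no-cell wells (complete cell-killing) and DMSO (no toxicity), and curves were fitted and classified.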
ATXN2 expr inh: inhibitors of ATXN2 expression | actives 0.72% (n = 360,000) | Potency, µM (highest dose often 57 µM), actives largely listed as inhibitors | HEK-293 ATXN2-luciferase reporter, luminescence, 24 h; note: nearly all actives have a fitted effect of over 55% in size
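qHTS (up to 57 uM final) was run with 24 h compound exposure of reporter cells at 37 °C. Each well was multiplexed: SteadyGlo luminescence measured ATXN2-luciferase expression after a fluorogenic Gly-Phe-AFC viability readout (25 uM final).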
A549 tox: kills or reduces viability of A549 cells in Nrf2 counter-screen | A549 ARE-Fluc cells, CellTiter-Fluor viability, 18-24 h | Potency, µM (highest dose often 46 µM), usual class: inhibitors | actives 0.16% (n = 390,000)
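A549 ARE_Fluc cells in 5% FBS OPTI-MEM were exposed to compounds in concentration-response for 18-24 h at 37 deg C. Viability was read by CellTiter-Fluor fluorescence (Ex 405/Em 525) after 30 min, before the luciferase read.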
S2 tox: viability counter-screen for ATXN expression inhibitors; S2 cells (HEK-293 line with an ATXN2-luciferase reporter) viability, CellTiter-Fluor protease fluorescence, 24 h; Potency, µM (titrated, usually from 56.7 µM), hits mostly cytotoxic; actives 0.49% (n = 400,000); AID 651635; note: nearly all actives have a fitted effect of over 40% in size
Nrf2 block: blocks Nrf2 signaling | A549 ARE-Fluc reporter, luciferase luminescence, 18-24 h | Potency, µM (doses to about 46 µM), hits mostly inhibitors | actives 2.1% (n = 360,000) | AID 504444; note: nearly all actives have a fitted effect of over 60% in size
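A549 ARE_Fluc cells, 5000/well, 5% FBS OPTI-MEM; compounds in dose-response, 18-24 h at 37 °C/5% CO2; CellTiter-Fluor viability read (Ex 405/Em 525), then BugLite luciferase luminescence = Nrf2 activity.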
Of the large screens only hits and unclear results are named; the others gave an inactive call. Calls come from the whole dose curve; as a rule, active = well fitted curve in the direction sought with a large enough effect; inconclusive = small, poorly fitted or top-dose-only effect, or another doubt; inactive = no such curve, though single readings can be large; an effect the other way counts as inactive or inconclusive.

COc1ccc(NC(=O)c2c(C)nn(Cc3ccccc3)c2Cl)cc1S(=O)(=O)N1CCOCC1	S2 tox inconclusive, Nrf2 block 21µM
COc1ccc(CC2(CO)CCN(Cc3ccc(OC(F)(F)F)cc3)CC2)cc1	TGFb inhibitor 14µM, HepG2 tox 20µM, ATXN2 expr inh inconclusive, S2 tox inconclusive, Nrf2 block inconclusive
Cc1cccc(C(=O)N[C@H](C(=O)Nc2nnc(C3CC3)s2)C(C)C)c1	none
Cc1cc(Nc2cccc(Cl)c2)nc2ccc(NC(=O)Cc3ccc(Cl)cc3)cc12	TGFb inhibitor inconclusive, ATXN2 expr inh inconclusive, A549 tox inconclusive, Nrf2 block 23.1µM
O=C1C=Cc2cccc3ccc(O)c1c23	ATXN2 expr inh 7.1µM, A549 tox inconclusive, Nrf2 block inconclusive
CC(OC(=O)c1cccn1C)C(=O)Nc1ccc2c(c1)OCO2 (stereo unspecified)	Nrf2 block 25.9µM
CC(C)=CCC[C@H](C)C[C@@H]1CC2=C(C(=O)OC(C)(C)O2)[C@@H](c2ccc(F)cc2)O1	none (no result: TGFb inhibitor, HepG2 tox, A549 tox, Nrf2 block)
Cn1ncc([N+](=O)[O-])c1C(=O)N/N=C/c1ccc(F)cc1	none
Cc1nc(SCC(=O)Nc2nc3ccccc3s2)c(C#N)c(C)c1C	Nrf2 block 4.6µM (no result: S2 tox)
Fc1cccc(Cc2c(-c3ccco3)nc3ccc(Br)cn23)c1	TGFb inhibitor inconclusive (no result: A549 tox, S2 tox, Nrf2 block)
CN(C(=O)Cn1cnc2onc(-c3ccc(F)cc3)c2c1=O)c1ccccc1Cl	TGFb inhibitor inconclusive, Nrf2 block inconclusive
O=C(Nc1nc2ccccc2s1)Nc1ccc(F)cc1F	Nrf2 block inconclusive
COc1cccc(CN(C)C(=O)c2cccc(S(=O)(=O)N3CCN(c4ccc(F)cc4)CC3)c2)c1OC	TGFb inhibitor inconclusive, ATXN2 expr inh inconclusive, A549 tox inconclusive, Nrf2 block 8.2µM
Nc1nc(CCl)nc(Nc2cccc3ccccc23)n1	TGFb inhibitor 11µM, HepG2 tox 13µM, S2 tox inconclusive, Nrf2 block inconclusive (no result: ATXN2 expr inh)
COc1cc2c[n+](C)c3c4ccccc4ccc3c2cc1OC	Nrf2 block 16µM
Cc1cccc2cc(/C=N/NC(=O)c3ccccc3O)c(Cl)nc12	TGFb inhibitor 10µM, A549 tox inconclusive, S2 tox inconclusive, Nrf2 block inconclusive
O=C(Cn1ncc(Cl)c(Cl)c1=O)c1ccc2c(c1)OCCO2	ATXN2 expr inh inconclusive, Nrf2 block inconclusive (no result: S2 tox)
COc1ccc(C(=O)NC(CO)c2nnc(SCc3ccc(Cl)c(Cl)c3)n2C)cc1 (stereo unspecified)	S2 tox inconclusive
COc1ccc(NC(=O)N2CCc3c(sc4c3CCCC4)C2c2ccc(F)cc2)cc1 (stereo unspecified)	TGFb inhibitor inconclusive (no result: Nrf2 block)
COc1ccc2c(c1)CC/C(=C/c1cc(OC)c(OC)c(OC)c1)C2=O	HepG2 tox 0.14µM, ATXN2 expr inh inconclusive
CCn1c(COc2ccc(C)cc2)nnc1SCc1nc2ccccc2[nH]1	Nrf2 block 18µM
CC1CN(c2nc3c(c(=O)n(Cc4ccc(Cl)c(Cl)c4)c(=O)n3C)n2C)CC(C)O1 (stereo unspecified)	A549 tox inconclusive, Nrf2 block 23.1µM
Cc1ccccc1CN1C(=O)c2ccccc2C1c1nnnn1C(C)C (stereo unspecified)	none (no result: TGFb inhibitor, HepG2 tox, A549 tox, Nrf2 block)
Cc1cccc(-c2nc(SCc3cc(=O)c4c(C)cc(C)cc4[nH]3)n[nH]2)c1	TGFb inhibitor inconclusive, ATXN2 expr inh inconclusive, A549 tox inconclusive (no result: S2 tox, Nrf2 block)
Cc1ccc(Cc2nc3ccccc3nc2SCC(=O)N2CCCCC2C)cc1 (stereo unspecified)	TGFb inhibitor 16µM, ATXN2 expr inh inconclusive, S2 tox inconclusive (no result: Nrf2 block)
COc1cc(Nc2nc(SCc3ccccc3Cl)nc3ccccc23)cc(OC)c1	TGFb inhibitor 11µM (no result: ATXN2 expr inh, S2 tox, Nrf2 block)
C=CC(=O)N1c2ccccc2Sc2ccc(NC(=O)OCC)cc21	TGFb inhibitor 16µM, ATXN2 expr inh inconclusive, A549 tox inconclusive, S2 tox inconclusive, Nrf2 block inconclusive
Cc1cc(C)c(NC(=O)CCN2C(=O)c3ccccc3S2(=O)=O)c(C)c1	none
CC(C)(C)OC(=O)NCCCCCNC(=O)c1nc[nH]c1C(=O)NCC(=O)OCc1ccccc1	S2 tox inconclusive

Assay outcomes: PubChem, National Center for Advancing Translational Sciences (NCATS)
